Laboratory results as given in PubChem BioAssay (NCI).
About 79,000 compounds went through this panel and 15% of them were active in at least one assay; those are over-represented in the sample as a whole. A number with no mark means an inactive call. The source made the active and inactive calls. Cut-off read from the data, not from the text of the source: active = growth inhibition above about 70%; inactive = the rest.

Key:
[1] = NCI Yeast Anticancer Drug Screen. Data for the rad50 strain (AID 155);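 note: 0% = growth of vehicle-only cultures of the same strain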; details: S. cerevisiae rad50 strain growth inhibition, hits give high values
Outline: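 Compounds were tested on a yeast strain with an engineered DNA damage repair alteration; the reported value is growth inhibition normalised to vehicle treatment.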

[2] = NCI Yeast Anticancer Drug Screen. Data for the mec2-1 strain (AID 157); details: S. cerevisiae mec2-1 strain, hits give high values
Outline: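 Readout is yeast growth inhibition, normalised to vehicle-treated controls, in the mec2-1 strain exposed to compound.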

[3] = NCI Yeast Anticancer Drug Screen. Data for the sgs1 mgt1 strain (AID 161);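 note: 0% = growth of cultures given vehicle only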; details: S. cerevisiae sgs1 mgt1 strain, hits give high values
Outline: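 This yeast growth screen uses a strain with defined DNA-repair lesions; compound-treated growth is compared with vehicle-treated growth.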

[4] = NCI Yeast Anticancer Drug Screen. Data for the cln2 rad14 strain (AID 165);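 note: 0% = growth equal to vehicle treated cultures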; details: S. cerevisiae cln2 rad14 strain, hits give high values
Outline: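 Relative to vehicle controls, growth inhibition of compound-treated cln2 rad14 yeast was recorded.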

[5] = NCI Yeast Anticancer Drug Screen. Data for the bub3 strain (AID 167); details: S. cerevisiae bub3 mutant strain, hits give high values
Outline: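 Growth of a checkpoint-deficient yeast mutant is measured after compound exposure. Values represent inhibition relative to vehicle.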

[6] = NCI Yeast Anticancer Drug Screen. Data for the mlh1 rad18 strain (AID 175); details: S. cerevisiae mlh1 rad18 strain growth inhibition, hits give high values
Outline: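 Test agents were incubated with a yeast strain of defined genotype (DNA damage repair defect). Inhibition of growth was derived by comparison with vehicle-exposed cultures.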

[7] = at 5.0 µM (retest, dose inferred, filed as 0.5)
[8] = at 50.0 µM (retest, dose inferred, filed as 5.0)

| Structure (SMILES) | growth inhibition [1, 7] | growth inhibition [1, 8] | growth inhibition ([1]; at 50.0 µM) | growth inhibition [2, 7] | growth inhibition [2, 8] | growth inhibition ([2]; at 50.0 µM) | growth inhibition [3, 7] | growth inhibition [3, 8] | growth inhibition ([3]; at 50.0 µM) | growth inhibition [4, 7] | growth inhibition [4, 8] | growth inhibition ([4]; at 50.0 µM) | growth inhibition [5, 7] | growth inhibition [5, 8] | growth inhibition ([5]; at 50.0 µM) | growth inhibition [6, 7] | growth inhibition [6, 8] | growth inhibition ([6]; at 50.0 µM) |
| --- | --- | --- | --- | --- | --- | --- | --- | --- | --- | --- | --- | --- | --- | --- | --- | --- | --- | --- |
| O=[N+]([O-])c1ccc(S(=O)(=O)N/N=C/C=C/c2ccccc2)cc1 | 6% | 13% | 71% (active) | 2% | 17% | 37% | 4% | 14% | 87.5% (active) | -4% | 16% | 48.3% | 6% | 36% | 48.6% | 6% | 39% | 75.5% (active) |
| CC(C)c1cc(O)c2c(c1O)C1CC3C(C)(C)CCC[C@]23C(=O)O1 (some centres not stated) | 1% | 49% | 92.5% (active) | 9% | 82% (active) | 95% (active) | -5% | 76% (active) | 92% (active) | 4% | 61% | 88.2% (active) | 1% | 64% | 94.7% (active) | 3% | 68% | 96.2% (active) |
| CC(C)(C)c1ccc(-c2nnc(SCc3ccc(Cl)cc3)n2-c2cccc(C(F)(F)F)c2)cc1 | -14% | -34% | 52.6% | -20% | -26% | 5.9% | -13% | -30% | -3.2% | 9% | -14% | -20.9% | 7% | -9% | 14.4% | -28% | -29% | -19.6% |
| ClCc1ccc2ccc3ccc(CCl)nc3c2n1 | 31% | 81% (active) | 47.1% | 67% | 93% (active) | 43% | 65% | 93% (active) | 70.2% (active) | 29% | 81% (active) | 27.8% | -7% | 95% (active) | 59% | 72% (active) | 94% (active) | 62% |
| O=C1C(Cl)=CC(=NCl)C=C1Cl | 59% | 83% (active) | 89.1% (active) | 53% | 91% (active) | 91% (active) | 27% | 98% (active) | 91.9% (active) | 47% | 100% (active) | 85% (active) | 84% (active) | 95% (active) | 89.8% (active) | 28% | 86% (active) | 89% (active) |
| O=C(c1ccccc1)c1ccc(OCC2CO2)cc1 (configuration not stated) | 10% | 77% (active) | 64.3% | -2% | 23% | 25% | 10% | 64% | 50.4% | -5% | 58% | 20.6% | -1% | 29% | 12.1% | 7% | 74% (active) | 71.9% (active) |
| NCCCCC(N)C(=O)Nc1ccc2ccccc2c1 (configuration not stated) | -1% | 91% (active) | 99% (active) | -41% | 37% | 99% (active) | 0% | 75% (active) | 99.2% (active) | 1% | 24% | 82.8% (active) | -9% | 71% (active) | 99.3% (active) | 0% | 83% (active) | 99% (active) |
| Oc1ccccc1N=CC1CCCCC1 | -61% | 40% | 69% | -27% | -24% | 37.1% | -33% | -23% | 28.4% | -53% | -31% | 17% | 9% | 46% | 74% (active) | -32% | 20% | 66.2% |
| COc1cc2c(oc(=O)c3cc(C)cc(OC)c32)c2c(C3OC(C)C(O)C(C)(O)C3O)ccc(O)c12 (configuration not stated) | 80% (active) | 96% (active) | 90.2% (active) | 72% (active) | 97% (active) | 89.3% (active) | 79% (active) | 96% (active) | 90.4% (active) | 75% (active) | 94% (active) | 90% (active) | 83% (active) | 97% (active) | 89.8% (active) | 90% (active) | 96% (active) | 88.8% (active) |
